Experimental data reported in PubChem BioAssay AID449739 (Vanderbilt High Throughput Screening Facility, 2010).
Screen size: about 100,000 compounds; about 4,200 (4.2%) were called active.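 The calls were made as follows: active = single-dose well whose peak fluorescence ratio is a statistical outlier from its plate by either plate-standardised score or position-corrected B-score; inactive = the rest.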 Shown is part of a subset that was picked to be rich in actives.

biological target: Voltage-dependent T-type calcium channel subunit alpha-1H (Homo sapiens) (UniProt O95180); test: Cav3.2 calcium influx blockers – cell-based, Fluo-4 calcium fluorescence, FDSS, MLSMR library, primary screen (AID 449739); settings: Cav3.2-expressing cells, at 10 µM, active compounds read low
Sequence (O95180 whole entry, looked up): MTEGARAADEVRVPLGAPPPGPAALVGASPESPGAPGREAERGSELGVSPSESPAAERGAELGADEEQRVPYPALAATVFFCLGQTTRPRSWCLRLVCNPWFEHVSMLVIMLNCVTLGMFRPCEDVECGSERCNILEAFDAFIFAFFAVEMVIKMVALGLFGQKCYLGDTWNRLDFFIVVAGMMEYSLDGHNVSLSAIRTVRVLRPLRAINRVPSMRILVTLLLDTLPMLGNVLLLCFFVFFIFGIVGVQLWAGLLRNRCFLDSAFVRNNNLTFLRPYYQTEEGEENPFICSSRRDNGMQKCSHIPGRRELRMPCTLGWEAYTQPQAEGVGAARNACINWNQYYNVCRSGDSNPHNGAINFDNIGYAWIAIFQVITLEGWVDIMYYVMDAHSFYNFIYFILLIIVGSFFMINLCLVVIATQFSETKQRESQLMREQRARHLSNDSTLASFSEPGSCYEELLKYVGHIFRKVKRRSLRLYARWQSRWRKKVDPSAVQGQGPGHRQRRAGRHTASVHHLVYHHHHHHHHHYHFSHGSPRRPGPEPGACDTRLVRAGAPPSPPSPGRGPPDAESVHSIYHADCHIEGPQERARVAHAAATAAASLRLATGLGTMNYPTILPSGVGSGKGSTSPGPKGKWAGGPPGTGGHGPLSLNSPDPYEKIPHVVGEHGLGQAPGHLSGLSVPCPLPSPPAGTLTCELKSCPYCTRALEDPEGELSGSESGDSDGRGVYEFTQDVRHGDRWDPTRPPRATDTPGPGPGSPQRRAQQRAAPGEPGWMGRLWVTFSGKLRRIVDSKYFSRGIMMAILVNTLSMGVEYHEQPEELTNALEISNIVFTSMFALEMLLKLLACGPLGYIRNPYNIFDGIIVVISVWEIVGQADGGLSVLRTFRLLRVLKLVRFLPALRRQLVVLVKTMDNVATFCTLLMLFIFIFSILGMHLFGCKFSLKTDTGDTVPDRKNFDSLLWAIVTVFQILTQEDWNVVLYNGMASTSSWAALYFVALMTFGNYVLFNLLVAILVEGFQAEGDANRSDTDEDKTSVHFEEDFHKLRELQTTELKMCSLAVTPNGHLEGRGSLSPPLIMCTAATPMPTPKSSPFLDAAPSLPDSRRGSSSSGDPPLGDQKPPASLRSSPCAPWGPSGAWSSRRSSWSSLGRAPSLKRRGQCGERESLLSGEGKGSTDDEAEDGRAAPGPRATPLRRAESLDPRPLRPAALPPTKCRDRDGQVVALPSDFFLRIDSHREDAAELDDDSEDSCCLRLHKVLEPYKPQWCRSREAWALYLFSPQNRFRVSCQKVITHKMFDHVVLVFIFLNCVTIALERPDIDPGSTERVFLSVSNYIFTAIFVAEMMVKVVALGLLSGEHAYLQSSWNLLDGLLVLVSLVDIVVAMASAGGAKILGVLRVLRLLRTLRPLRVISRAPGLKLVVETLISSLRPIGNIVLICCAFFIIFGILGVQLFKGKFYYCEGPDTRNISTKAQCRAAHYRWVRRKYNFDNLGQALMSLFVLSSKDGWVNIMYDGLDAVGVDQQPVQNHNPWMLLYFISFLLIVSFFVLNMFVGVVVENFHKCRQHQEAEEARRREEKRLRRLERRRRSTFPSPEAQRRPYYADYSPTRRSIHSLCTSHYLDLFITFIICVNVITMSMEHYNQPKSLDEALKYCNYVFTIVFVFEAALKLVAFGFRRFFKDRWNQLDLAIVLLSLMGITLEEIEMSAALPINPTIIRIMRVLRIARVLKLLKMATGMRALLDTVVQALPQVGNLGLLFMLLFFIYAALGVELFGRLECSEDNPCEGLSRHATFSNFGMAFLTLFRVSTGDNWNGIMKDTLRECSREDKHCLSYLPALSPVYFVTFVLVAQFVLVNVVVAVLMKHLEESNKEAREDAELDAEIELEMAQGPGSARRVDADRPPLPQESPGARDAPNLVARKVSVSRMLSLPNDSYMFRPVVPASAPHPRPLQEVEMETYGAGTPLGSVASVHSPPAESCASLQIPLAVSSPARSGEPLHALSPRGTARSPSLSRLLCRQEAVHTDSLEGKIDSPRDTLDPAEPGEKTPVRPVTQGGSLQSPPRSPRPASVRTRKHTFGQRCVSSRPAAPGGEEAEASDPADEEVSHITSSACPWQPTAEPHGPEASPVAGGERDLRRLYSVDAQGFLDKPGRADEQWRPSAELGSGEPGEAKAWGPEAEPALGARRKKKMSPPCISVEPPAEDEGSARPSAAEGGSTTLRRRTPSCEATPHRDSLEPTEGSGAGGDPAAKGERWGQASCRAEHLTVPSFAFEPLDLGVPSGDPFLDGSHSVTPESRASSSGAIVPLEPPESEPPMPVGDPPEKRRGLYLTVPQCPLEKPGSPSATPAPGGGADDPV

B-score, active:
Cc1[nH]n(-c2cccc(Cl)c2)c(=O)c1/C=N/n1c(C)nc2ccccc2c1=O -5.96
CCCCc1nc2ccccc2c(=O)n1NC(=O)c1c(O)c2cccc3c2n(c1=O)CC3 -7.27
Cc1ccccc1-c1nc(CS(=O)(=O)CC(=O)N2CCc3ccccc3C2)c(C)o1 -4.63
FC(F)(F)c1cccc(NC(=S)Nc2cccc(Cl)c2)c1 -7.17
O=C(c1ccccc1)c1cccn1CC(=O)N1CCN(c2ccc(F)cc2)CC1 -6.62

B-score, inactive:
O=C(Nc1ccccc1)OCc1cn(-c2ccc(Cl)cc2)nn1 -0.643
CCC(C)[C@@H](C(=O)N1CCNCC1)n1cc(CCCCN)nn1 (some centres not stated) 0.219
O=C(CN1C(=O)NC2(CCCC2)C1=O)Nc1ccc(F)c(F)c1F 0.274
CCOc1ccc(-c2nnn(CC(=O)N3CCN(c4ccc(F)cc4)CC3)n2)cc1OCC 0.122
COC(=O)CNC(=O)c1ccccc1[N+](=O)[O-] 2.22
CC1Cc2ccccc2N1C(=O)Cn1cnc2ccccc2c1=O (configuration not stated) 0.0523
CNC(C)C#Cc1ccc2sc3cc(OC)c(OC)cc3c(=O)c2c1 (configuration not stated) -1.08
CCOc1ccccc1Nc1nnc(SCc2ccc(C(=O)OC)o2)s1 -3.2
C=C(C)COc1ccc(-c2n[nH]c(C)c2-c2ccccc2OC)c(O)c1 -1.28
COc1cc(NS(=O)(=O)c2ccc(N=Cc3c(C)[nH]n(-c4ccccc4)c3=O)cc2)nc(OC)n1 1.56
CCOc1ccc(NC(=O)CN2CCN(CC(=O)Nc3ccc(OC)cc3)CC2)cc1 1.58
COc1ccc(NCc2nnc(SCc3ccccc3)n2-c2ccc(OC)cc2)cc1 -3.07
O=C(Cc1ccccc1)N/N=C/c1ccc(Cl)cc1Cl -0.673
CCCCc1nnc(NC(=O)CSc2nc(C)cc(=O)[nH]2)s1 -0.0258
CCO[C@H]1OC(C(=O)N2CCOCC2)=C[C@@H](c2ccc3c(c2)OCO3)[C@@H]1CCCO -0.694
O=C(CSc1nnc(-c2c[nH]c3ccccc23)o1)c1ccccc1 0.381
Cc1nnsc1S(=O)(=O)Cc1ccccc1Cl 0.123
Cn1c(SCC(=O)N2CCCc3ccccc32)nc2ccccc2c1=O -2.58
COc1cccc(N2CCN(C(=O)Nc3ccc4c(c3)NC(=O)CO4)CC2)c1 -0.0474
O=C(CCCCn1c(=O)[nH]c2ccccc2c1=O)NCc1ccc2c(c1)OCO2 -0.0333
COc1ccc(NC(=O)CCN2CCCC2)c(OC)c1 0.0598
C/C=C(\C)C(=O)N1CC2(CC(c3cccc(NC(=O)CCCCC)c3)=NO2)C[C@@H]1C(N)=O (some centres not stated) -0.0964
